Bioassay records deposited in PubChem by National Center for Advancing Translational Sciences (NCATS).
Tb PYK inh: qHTS of Trypanosoma Brucei Inhibitors. actives 0.12% (n = 410,000). TbPYK enzyme, Kinase-Glo Plus ATP luminescence, 45 min. Potency, µM (series often up to 76.8 µM), for inactives: at the highest dose activity, negative = inhibition, usual class: inhibitors. pyruvate kinase (Trypanosoma brucei), Q57TT1; note: potency is the fitted concentration of half-maximal effect; % is set by controls: 0 for no effect and ±100 for the full control effect; nearly all actives have a fitted effect of over 50% in size
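Activity of T. brucei pyruvate kinase was followed by Kinase-Glo Plus luminescence after the enzyme reacted 45 min at room temperature with 130 uM ADP (final) and substrate. Test compounds were added before ADP at multiple concentrations.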
Giardia FBPA inh: qHTS Assay for Inhibitors of Fructose-1,6-bisphosphate Aldolase from Giardia Lamblia | A8B2U2 | purified Giardia FBPA | Potency, µM (titrated, usually from 59.6 µM), without a hit: at the top dose activity, negative = inhibition, usual class: inhibitors | actives 0.71% (n = 290,000); note: potency is the fitted concentration of half-maximal effect; % is set by controls: 0 for no effect and ±100 for the full control effect; nearly all actives have a fitted effect of over 55% in size
Target sequence (A8B2U2 whole entry, looked up): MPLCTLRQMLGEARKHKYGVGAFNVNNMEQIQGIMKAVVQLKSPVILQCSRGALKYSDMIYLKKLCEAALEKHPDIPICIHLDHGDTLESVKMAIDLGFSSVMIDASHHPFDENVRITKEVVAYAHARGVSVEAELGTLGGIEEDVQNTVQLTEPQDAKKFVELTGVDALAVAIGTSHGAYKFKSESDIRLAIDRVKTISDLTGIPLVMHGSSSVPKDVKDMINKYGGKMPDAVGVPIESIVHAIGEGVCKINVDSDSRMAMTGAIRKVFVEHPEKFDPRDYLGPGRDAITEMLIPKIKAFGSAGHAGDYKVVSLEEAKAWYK
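40 nM FBPA preincubated 10 min at RT with compound (up to 57.5 uM final), then substrate plus GAPDH/TPI/NAD/arsenate coupling and diaphorase/resazurin added. Fluorescence read after 20 min at RT, 525/598 nm.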
CHX counter: Cycloheximide Counterscreen for Small Molecule Inhibitors of Shiga Toxin; cell reporter, cycloheximide protein synthesis inhibition counterscreen; max response, %; actives 12% (n = 300,000); AID 2314, 2010; in the data active = max response mostly above about 13%, no sharp cut-off; inactive = mostly below about 14%; note: read at 38.3 µM for the half of the compounds with a filed dose; 0% is about no effect
Shiga toxin inh: A qHTS for Small Molecule Inhibitors of Shiga Toxin | Vero cells, Shiga toxin protein synthesis inhibition reporter | inhibition, % at 38.7 µM | actives 9.2% (n = 290,000) | AID 2315, 2010; in the data active = inhibition mostly above about 28%, no sharp cut-off; inactive = mostly below about 43%; note: 0% is about no effect
RE007 growth inh: qHTS Assay for Inhibitors of the HIV-1 protein Vpr; actives 0.21% (n = 360,000); Potency, µM (series often up to 92.2 µM), without a hit: at the top dose activity change, negative = less growth, most hits filed as inhibitors; AID 651644, 2012; S. pombe RE007 Vpr strain, BacTiter-Glo ATP luminescence, 24 h; active = well fitted falling curve with a large enough effect; inconclusive = small, poorly fitted or top-dose-only effect; inactive = no such curve, though single readings can be large or run the other way; note: potency is the fitted concentration of half-maximal effect; % is set by controls: 0 for no effect and ±100 for the full control effect; nearly all actives have a fitted effect of over 50% in size
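Fission yeast strain RE007, carrying one chromosomally integrated HIV-1 vpr copy, was seeded at OD 0.01 in PMG+AL medium with 23 nL pinned compound. After 24 h at 30 °C and 99% humidity, viability was read by BacTiter-Glo luminescence.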
LmPK inhibitor: qHTS Assay for Inhibitors of Leishmania Mexicana Pyruvate Kinase (LmPK); Q27686; actives 0.37% (n = 290,000); purified LmPK, Kinase-Glo ATP luminescence, 1 h; Potency, µM (doses to about 57.5 µM), without a hit: at the top dose activity change, negative = inhibition, usual class: inhibitors; note: potency is the fitted concentration of half-maximal effect; % is set by controls: 0 for no effect and ±100 for the full control effect
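Kinase-Glo luminescence read after 1 h RT reaction of 0.1 nM LmPK with 0.5 mM PEP and 0.1 mM ADP. Activity scaled between uninhibited and enzyme-free controls.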
The depositor's hits bear a star; [ ] = dose if it differs, or a comment. The full list was thinned out, with hits kept by preference. Unless noted, calls come from the whole dose curve; as a rule, active = well fitted curve in the direction sought with a large enough effect; inconclusive = small, poorly fitted or top-dose-only effect, or another doubt; inactive = no such curve, though single readings can be large; an effect the other way counts as inactive or inconclusive.

Screening CC(=O)N(C)c1ccc(NC(=S)Nc2ccccc2)cc1 returned Tb PYK inh 4%, Giardia FBPA inh -9%, CHX counter 1, Shiga toxin inh 12, RE007 growth inh 5% and LmPK inhibitor -1%.
`CCOc1ccc(S(=O)(=O)N2CCC(N3CCN(Cc4ccc(F)cc4)C(=O)C3=O)CC2)cc1` gave Tb PYK inh 1%.
Screening Cc1nc(/C(N)=N/OC(=O)c2ccc(Cl)cc2)c(C(F)(F)F)o1 returned Tb PYK inh -6%, Giardia FBPA inh -2%, CHX counter 46*, Shiga toxin inh 46*, RE007 growth inh 15% and LmPK inhibitor inconclusive.
COc1ccc(Br)cc1/C=C/C(=O)Nc1ccc2ccccc2c1 was read as Tb PYK inh -2%, Giardia FBPA inh 1%, CHX counter 33*, Shiga toxin inh 20, RE007 growth inh -16% and LmPK inhibitor 1%.
For CCc1nn2c(=O)cc(COC(=O)c3ccco3)nc2s1 the results were Tb PYK inh 3%.
Screening O=[N+]([O-])c1ccc2c(c1)nc1n2CCCCC1 returned Tb PYK inh 4%, Giardia FBPA inh 1%, CHX counter 15, Shiga toxin inh 22, RE007 growth inh -3% and LmPK inhibitor -4%.
COc1ccc(CCNC(=O)CSc2cn(CCNC(=O)c3cccc(C(F)(F)F)c3)c3ccccc23)cc1OC was read as Tb PYK inh -3%.
COc1cccc(/C=N/NC(=O)CNC(=O)c2cccs2)c1O was read as Tb PYK inh -1%, Giardia FBPA inh 9%, CHX counter 31*, Shiga toxin inh 46*, RE007 growth inh -22% and LmPK inhibitor -9%.
Screening COc1ccc(Cl)cc1NC(=O)c1cc(-c2ccccc2O)n[nH]1 returned Tb PYK inh -2%, Giardia FBPA inh -4%, CHX counter 10, Shiga toxin inh 13, RE007 growth inh -8% and LmPK inhibitor 6%.
For O=[N+]([O-])c1cccc(/C=C/c2ccc3cccc(O)c3n2)c1 the results were Tb PYK inh 6%, Giardia FBPA inh 13%, CHX counter 35*, Shiga toxin inh 107*, RE007 growth inh 4% and LmPK inhibitor 4%.
COc1cc(C(=O)N/N=C/c2ccccn2)cc(OC)c1OC was read as Tb PYK inh -8%, Giardia FBPA inh inconclusive, CHX counter -2, Shiga toxin inh -13, RE007 growth inh 3% and LmPK inhibitor -1%.
`CCOC(=O)N1CCC2(CC1)OC(=O)C(C)=C2C(=O)NCc1ccc(C)cc1` gave Tb PYK inh -1%[15.4 µM].
`Cc1ccc(Nc2nc(/N=C/NO)n[nH]2)cc1C` gave Tb PYK inh -3%, Giardia FBPA inh 1%, CHX counter 27*, Shiga toxin inh 65*, RE007 growth inh -2% and LmPK inhibitor 18%.
Screening COC(=O)c1ccccc1SC(CC(=O)c1ccccc1)c1ccc(F)cc1 (stereo not drawn) returned Tb PYK inh -10%, Giardia FBPA inh 0%, CHX counter 56*, Shiga toxin inh 107*, RE007 growth inh -7% and LmPK inhibitor -7%.
Screening NC(=O)c1ccsc1NC(=O)c1cc(=O)c2ccccc2o1 returned Tb PYK inh 4%, Giardia FBPA inh 0%, CHX counter 44*, Shiga toxin inh 38, RE007 growth inh 11% and LmPK inhibitor -1%.
Cc1ccc2c(CC(=O)NCc3ccco3)coc2c1C was read as Tb PYK inh -1%, Giardia FBPA inh -11%, CHX counter 23*, Shiga toxin inh 33*, RE007 growth inh -15% and LmPK inhibitor 4%.
